KB-V1 cytotox: qHTS assay for MDR1-selective chemotherapeutics: Primary screen using the drug-selected MDR subline cells KB-V1; KB-V1 MDR cells viability, CellTiter-Glo, 72 h; Potency, µM (titrated, usually from 46.1 µM), usual class: cytotoxic; 3.4% of 400,000 active; note: % is set by controls: 0 for no effect and ±100 for the full control effect; nearly all actives have a fitted effect of over 60% in size
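qHTS viability screen in drug-selected KB-V1 MDR cells: 72 h compound treatment at 37 degrees C, ATP luminescence end point.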
MCF10A rerep: A quantitative high throughput screen for small molecules that induce DNA re-replication in MCF 10a normal breast cells; MCF 10A DNA re-replication, Hoechst nuclear intensity, 48 h; Potency, µM (titrated, usually from 46.1 µM), for the others: top-dose activity, positive = re-replication, usual class: activators; 2.9% of 350,000 active; AID 624296, 2012; note: % of control where 0% means no effect; nearly all actives have a fitted effect of over 50% in size
SW480 rereplic: A quantitative high throughput screen for small molecules that induce DNA re-replication in SW480 colon adenocarcinoma cells | SW480 DNA re-replication, Hoechst DNA content imaging, 48 h | Potency, µM (top dose mostly 46.1 µM), for inactives: at the highest dose re-replication activation, actives largely listed as activators | 1.8% of 340,000 active; note: % of control where 0% means no effect; nearly all actives have a fitted effect of over 55% in size
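Hoechst fluorescence of nuclei (405 nm excitation, 500-530 nm emission) measured by plate-scanning imager after 48 hr compound exposure at 37 C; re-replication scored as increased number of nuclei with elevated intensity.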
ELG1 repair inh: qHTS screen for small molecules that inhibit ELG1-dependent DNA repair in human embryonic kidney (HEK293T) cells expressing luciferase-tagged ELG1. HEK293T ELG1-luciferase reporter, luminescence, 16 h; DNA damage induced by 5-fluorouridine. Potency, µM (doses to about 46.1 µM), for the others: top-dose activity change, negative = inhibition, most hits filed as inhibitors. 2.3% of 330,000 active; note: % is set by controls: 0 for no effect and ±100 for the full control effect; nearly all actives have a fitted effect of over 55% in size
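Luminescence from the luciferase reporter, measured 30 min after ONE-Glo reagent at room temperature, was the read-out. Beforehand, 2,000 cells per well were exposed for 16 hr at 37 °C to 5-fluorouridine together with compound or vehicle.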
KB-3-1 cytotox: qHTS assay for MDR1-selective chemotherapeutics: Primary screen using the parental adenocarcinoma cell KB-3-1. KB-3-1 viability, CellTiter-Glo ATP luminescence, 72 h. Potency, µM (series often up to 46.1 µM), most hits filed as cytotoxic. 1.4% of 400,000 active; note: % is set by controls: 0 for no effect and ±100 for the full control effect; nearly all actives have a fitted effect of over 60% in size
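KB-3-1 cells, DMEM (no phenol red) + 10% FBS; compound by pin transfer, 72 h, 37 °C. Readout: CellTiter-Glo luminescence after 10 min. Data normalized, curve-fitted.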
The depositor's hits bear a star; i = inactive; ? = inconclusive; . = no result given; [ ] = another dose, or the depositor's remark. Shown are actives, neighbours in structure and some others; about 8.1% of the full set was active somewhere. Calls come from the whole dose curve; as a rule, active = well fitted curve in the direction sought with a large enough effect; inconclusive = small, poorly fitted or top-dose-only effect, or another doubt; inactive = no such curve, though single readings can be large; an effect the other way counts as inactive or inconclusive. Potency is the fitted concentration of half-maximal effect.

SMILES | KB-V1 cytotox | MCF10A rerep | SW480 rereplic | ELG1 repair inh | KB-3-1 cytotox
CN(c1ccccc1)S(=O)(=O)c1cccc(C(=O)Nc2nccs2)c1 | ? | 21% | -10% | -13% | i
COc1ccc(-c2csc(NC(=S)NC(=O)/C=C/c3ccc(C(C)C)cc3)n2)cc1OC | i | 0% | ? | 2% | i
COc1ccc(C(C(=O)NC2CCCCC2)N(C(=O)c2cccs2)c2ccc3c(c2)OCO3)cc1 (configuration not stated) | i | ? | 4% | -1% | i
COc1ccc(C(=O)c2cn(Cc3ccc(F)cc3)c3c(F)cc(F)cc3c2=O)cc1 | i | . | . | . | i
COc1ccc(N(CC(O)Cn2c3ccccc3c3ccccc32)S(=O)(=O)c2ccccc2)cc1 (configuration not stated) | 23µM* | 5% | ? | -11% | ?
COc1cccc(-c2nn(-c3ccccc3)cc2C(=O)Nc2nccs2)c1 | i | ? | 23% | ? | i
O=C1CN(C(=O)CCCc2c[nH]c3ccccc23)c2ccccc2N1 | i | 16µM* | 0% | ? | i
C=C1CC(COc2ccc3c(C)c(Cl)c(=O)oc3c2)(c2ccccc2)OC1=O (configuration not stated) | ? | 4.6µM* | ? | . | ?
Cc1cc(N2CCCCC2)nc(NCc2ccccc2)n1 | ? | ? | ? | ? | 16µM*
CCOc1ccc(CCNC(=O)c2sc3nc4n(c(=O)c3c2C)CCCC4)cc1 | ? | . | . | . | i
O=C(COc1ccc(S(=O)(=O)NC2CCCCC2)cc1Cl)Nc1ccc2c(c1)OCO2 | 10µM* | ? | 2% | ? | ?
COc1ccccc1C(=O)Nc1ccc2ccccc2c1 | i | 6% | -6% | . | i
COc1cc(NC(=O)Cn2c(=O)n(Cc3ccco3)c(=O)c3sc4ccccc4c32)cc(OC)c1 | ? | . | . | . | i
CCOc1ccc(C(=O)N2CCC(c3ccncc3)CC2)cc1 | i | . | . | . | ?
CN1CCN(c2ccc(-c3ccc4ccccc4n3)cc2)CC1 | 12µM* | 13µM* | ? | ? | i
O=C(OCc1ccccc1)N1CCN(C(c2ccnc3ccccc23)c2nnnn2-c2ccc3c(c2)OCCO3)CC1 (configuration not stated) | ? | . | . | . | 23µM*
O=C(O)Cc1nn(Cc2ccc(Cl)cc2)c(=O)c2ccccc12 | i | -4% | -8% | 20% | i
COc1ccc(/C=C/C(=O)N(CC(C)C)CC(C)C)cc1Br | 21µM* | ? | ? | -25% | i
Cc1csc(NC(=O)CSc2ncnc3c2cnn3-c2ccccc2Cl)n1 | ? | 22µM* | 21% | -21% | ?
O=C(Nc1ccc(N2CCN(C(=O)c3ccccc3)CC2)c(Cl)c1)c1ccco1 | ? | ? | -1% | 12µM* | ?
COC(=O)C1=CN(CC2CCCO2)C=C(C(=O)OC)C1c1ccccc1C(F)(F)F (configuration not stated) | i | ? | ? | -6% | i
O=C(Nc1ccc(F)c(Cl)c1)C1CCCN1S(=O)(=O)c1ccc(F)cc1 (configuration not stated) | i | . | . | . | i
COc1ccc(C2=NN(C(=O)c3cccs3)C(c3ccccc3O)C2)cc1 (configuration not stated) | i | 21µM* | 24% | ? | i
CC(C)(C=O)C1=CC(=O)c2ccccc2C1=O | i | 13µM* | 7.3µM* | ? | i
Cn1cccc1C(=O)OCC(=O)NCc1ccc2c(c1)OCO2 | i | 14% | -3% | ? | i
SMILES | KB-V1 cytotox | MCF10A rerep | SW480 rereplic | ELG1 repair inh | KB-3-1 cytotox
NC(=S)N=Nc1c(O)n(Cc2ccc(Br)cc2)c2ccccc12 | 4.6µM* | 5.8µM* | 8.2µM* | ? | 3.3µM*
COc1ccc(N2C(=O)CS(=O)(=O)C23C(=O)N(Cc2ccc(F)cc2)c2ccc(C)cc23)cc1 (configuration not stated) | ? | . | . | . | i
COc1ccc(OCc2nnc(SCC(=O)N3c4ccccc4Sc4ccc(Cl)cc43)o2)cc1 | i | -126%[0.0737 µM] | 1% | ? | i
COC(=O)c1ccsc1NC(=O)CN1CCN(Cc2ccc3c(c2)OCO3)CC1 | 16µM* | 24% | 0% | 5.2µM* | i
CN(c1ccc(F)cc1)S(=O)(=O)c1ccc(Cl)c(C(=O)NCC2(N3CCOCC3)CCCCC2)c1 | 18µM* | 9% | -7% | . | i
CC(=O)N(C(C)=O)N1C(=O)c2cccc3c(N4CCOCC4)ccc(c23)C1=O | i | 2% | ? | 21% | i
CC(C)c1ccccc1-n1c(SCc2cc(=O)oc3ccc4ccccc4c23)nnc1-c1cccnc1 | 21µM* | 19% | . | 23µM* | ?
Cc1ccc(C(=O)/C=C/c2ccccc2[N+](=O)[O-])cc1 | i | 16µM* | ? | ? | i
CCOc1ccccc1N(CC)C(=O)Cn1ncc2c1-c1ccccc1OC2 | i | . | . | . | i
CCCc1cc(=O)[nH]c(SCC(=O)c2cc(C)n(CCOC)c2C)n1 | i | 1% | -1% | -14% | i
COc1cccc(C2=NN(C(=O)c3ccccc3)C(O)(C(F)(F)F)C2)c1 (configuration not stated) | i | ? | -3% | -10% | i
Cc1ccc(S(=O)(=O)CC(=O)N2CCN(c3ccc([N+](=O)[O-])cc3)CC2)cc1 | i | 23% | -24% | 10µM* | i
O=C(Cc1ccccc1)N/N=C/c1ccc([N+](=O)[O-])s1 | 15µM* | ? | ? | 3% | ?
O=C(COC(=O)/C=C/c1cccc(C(F)(F)F)c1)NC1CCCCCC1 | i | 0% | -6% | 24% | i
CC[C@@H]1C(c2cccc(Cl)c2)=NN(c2ccc(Br)cc2)[C@H]1C(=O)N1CCOC1=O | i | 1.3µM* | 10µM* | 3% | i
Cc1cc2ccccc2c[n+]1C1CCCCC1 | i | . | . | . | 4.6µM*
CCc1cc(C(=O)N(CC)CC(=O)Nc2ccc(OC)cc2)sc1C | 18µM* | ? | 9% | 10% | i
Cc1cccc(NC(=O)Cn2c(=O)n(Cc3ccccc3)c(=O)c3oc4ccccc4c32)c1C | i | . | . | . | i
CCOc1ccc2nc(NC(=O)C3CSC4(C)CCC(=O)N34)sc2c1 (configuration not stated) | i | 19% | -7% | 3% | i

Screening data (PubChem BioAssay)
